The list is not random: actives were taken first. Their share in the collection is about 5.4%.
PP1 inh: blocks human PP1-alpha phosphatase, a PP5 counter-screen. P62136. purified PP1alpha, OMFP fluorescence. inhibition, % at 6.7 µM. 0.9% of 320,000 active;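 active means inhibition above the mean inhibition of all tested compounds plus 3 SD, computed separately for each screening campaign, cut at about 15% in these data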
PP5 primary: blocks human protein phosphatase 5 activity | P53041 | purified PP5c, OMFP substrate fluorescence | inhibition, % at 6.7 µM | 0.18% of 320,000 active | AID 1987;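 active means inhibition above the campaign's mean inhibition across all tested compounds plus 3 SD, cut at about 9.5% in these data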
Target sequence (P53041 whole entry, looked up): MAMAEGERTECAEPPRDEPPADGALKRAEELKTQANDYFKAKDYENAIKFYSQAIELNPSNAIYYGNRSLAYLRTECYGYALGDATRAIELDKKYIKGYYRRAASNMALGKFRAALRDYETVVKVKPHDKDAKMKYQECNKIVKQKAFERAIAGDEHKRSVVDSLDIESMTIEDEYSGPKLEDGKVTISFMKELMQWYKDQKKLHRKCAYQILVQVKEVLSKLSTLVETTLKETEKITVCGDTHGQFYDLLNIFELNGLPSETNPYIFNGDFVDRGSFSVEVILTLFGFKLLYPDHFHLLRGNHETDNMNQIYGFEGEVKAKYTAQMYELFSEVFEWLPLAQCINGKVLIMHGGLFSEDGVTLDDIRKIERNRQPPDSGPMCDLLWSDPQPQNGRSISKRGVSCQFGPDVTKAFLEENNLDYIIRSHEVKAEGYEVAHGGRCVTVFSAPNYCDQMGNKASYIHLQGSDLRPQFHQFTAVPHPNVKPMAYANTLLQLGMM
ALR H2O2 inh: human ALR oxidase inhibition via reduced H2O2 | P55789 | purified ALR, DTT oxidation, H2O2 HRP-luminol luminescence | inhibition, % (concentration not given with the values) | 3.8% of 290,000 active | AID 485317;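 active means mean replicate inhibition above about 79%, with every replicate also reaching it, limit read from the data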
Target sequence (P55789 whole entry, looked up): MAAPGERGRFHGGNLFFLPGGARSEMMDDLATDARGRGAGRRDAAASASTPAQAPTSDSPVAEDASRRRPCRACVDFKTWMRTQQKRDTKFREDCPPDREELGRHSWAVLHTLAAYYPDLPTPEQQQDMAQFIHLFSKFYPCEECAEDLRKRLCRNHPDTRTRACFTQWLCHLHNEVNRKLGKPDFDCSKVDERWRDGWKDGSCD
CSC inhib: cancer stem cell inhibition; cancer stem cell-like cells viability, luminescence; inhibition, % at 7.5 µM; 1.1% of 300,000 active; AID 2717; in the data active means inhibition above about 75%; tested in HMLE shEcad cells
Calb FLC: C. albicans growth modulation with fluconazole. C. albicans CaCi-2 (fluconazole-resistant clinical isolate) + fluconazole, Alamar Blue growth, 48 h. growth inhibition, % (no concentration beside the values). 0.57% of 300,000 active;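 active means growth inhibition above about 58% in most replicates, limit read from the data, passing the limit was not always enough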;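 further: all wells also contain fluconazole at 8 µg/ml as a sub-toxic cotreatment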
Of the large screens only hits and unclear results are named; the others gave an inactive call; ! = not confirmed by another sample.

CN1/C(=C\C(=O)C[n+]2cccc(C(N)=O)c2)C(C)(C)c2ccccc21	none
O=c1[nH]c(=S)[nH]c2sccc12	ALR H2O2 inh 97.3
Cc1ccc(/C=N/n2c(C3CCCCC3)n[nH]c2=S)o1	ALR H2O2 inh 96.7
O=Cc1cn(CCC(=O)O)nc1-c1cccc(Br)c1	none
CCOC(=O)C[C@H]1c2cc(F)ccc2S(=O)(=O)N1c1ccccc1	none
CC(=O)N1CCC(Nc2ccc(C)cc2)CC1	ALR H2O2 inh 98
Cn1c(=O)c2cc(S(=O)(=O)NCCC(=O)NCCc3ccc(Cl)cc3)ccc2n(C)c1=O	ALR H2O2 inh 98
COc1ccc(-c2oc3c4c(cc(OC)c3c(=O)c2CC=C(C)C)OC(C)(C)C=C4)c(OC)c1	CSC inhib 101
O=c1oc2ccc3ccccc3c2c2c1SC(C(F)(F)F)C2 (stereo not drawn)	none
COc1ccc2c3n([n+]([O-])c2c1)CCN=C3c1ccc(Cl)cc1	none (no result: Calb FLC)
CCSc1nsc(NC(=O)Nc2ccccc2F)n1	none (no result: ALR H2O2 inh)
COc1ccccc1OCc1ccc(C(=O)NN)o1	ALR H2O2 inh 90
COc1ccc(NC2CCN(C3CC(=O)N(c4ccc(F)c(Cl)c4)C3=O)CC2)cc1 (stereo not drawn)	ALR H2O2 inh 82
CCCCn1c(SCC(=O)c2ccccc2)nc2ccsc2c1=O	none
Cc1ccccc1NC(=O)C(NC1CCCCC1)C(C)C (stereo not drawn)	ALR H2O2 inh 98.5
Cc1ccc(N(CCC#N)C(=O)CSc2ccc3c(c2)OCCO3)cc1	ALR H2O2 inh 99
Cc1cc(NC(=O)C2CCCC2)nc2c1c(=O)oc1ccccc12	none (no result: ALR H2O2 inh)
COc1ccc(N=C2SCC(c3ccc([N+](=O)[O-])cc3)=NN2CCO)cc1	none
O=C(NNC(=S)NC(=O)c1ccco1)c1ccc(F)cc1	ALR H2O2 inh 97
COCCNCC(=O)NCC12CC3CC(CC(C3)C1)C2	none
COc1ccc(N2CCN(c3nc(C)c(C)c(=O)[nH]3)CC2)cc1	none
Cc1cnc(NC(=O)COc2ccccc2Cl)s1	none (no result: CSC inhib)
CC1(C)CC(=O)C(C=NCCc2ccc(O)cc2)=C(O)C1	ALR H2O2 inh 96
Cc1cccc(OC(C)C(=O)Nc2ccccc2C(=O)N2CCCCC2)c1 (stereo not drawn)	none
O=C(N/N=C/c1ccc(O)cc1)NC12CC3CC(CC(C3)C1)C2	ALR H2O2 inh 93.3
COC(=O)c1ccc(/C=C/c2c(-c3ccc(OC)cc3)oc3ccc(N4CCOCC4)cc23)cc1	CSC inhib 109.0
CSc1ccc(-c2nc(CSCC(=O)NCCCN3CCCC3=O)c(C)o2)cc1	ALR H2O2 inh 95
CN(Cc1cnc2nc(N)nc(N)c2n1)c1ccc(C(=O)N[C@@H](CCC(=O)O)C(=O)O)cc1	CSC inhib 86!
O=[N+]([O-])c1ccc(N/N=C2\CC3CC=CC23)cc1 (stereo not drawn)	ALR H2O2 inh 96
CCOC(=O)c1c(N)sc2c(O)c(Br)ccc12	ALR H2O2 inh 98
Cc1ccc(NS(=O)(=O)c2cc(C(=O)Nc3cccc([N+](=O)[O-])c3)ccc2C)cc1	none
COc1cc2c(cc1NC(=O)CN(C)Cc1cccc(OC)c1OC)oc1ccccc12	CSC inhib 99
COc1cccc(Nc2nc(-c3ccc(O)cc3)cs2)c1	CSC inhib 117
COC(=O)C[C@H]1c2cc(F)ccc2S(=O)(=O)N1c1ccc(N(C)C)cc1	ALR H2O2 inh 99
Cc1ccc(-c2c[nH]c(=S)n2-c2ccccc2F)cc1	ALR H2O2 inh 98 (no result: CSC inhib)
Cc1ccnc(N=Cc2c(O)ccc3oc4c(c23)CCCC4)c1	none (no result: Calb FLC)
C[C@@H](C(=O)Nc1ccc2c(c1)OCCO2)n1c(=O)[nH]c2ccccc2c1=O	none
COc1ccc(Br)cc1-c1nc(CCl)cs1	ALR H2O2 inh 94.8
Cc1snc(SCc2cccc(Cl)c2)c1C#N	none
CCC(C)N(C(=O)COc1ccc(Cl)c2cccnc12)C1CCS(=O)(=O)C1 (stereo not drawn)	none
Cc1ccc2c(c1)N(C)/C(=C/c1cccc[n+]1C)S2	ALR H2O2 inh 97.4
Cc1ccc(NC(=O)CCC(C(=O)O)N2C(=O)c3ccccc3C2=O)cc1 (stereo not drawn)	none (no result: CSC inhib)
NC(=O)C1CCN(c2nc(-c3ccc4occc(=O)c4c3)cs2)CC1	ALR H2O2 inh 98.8 (no result: PP1 inh, PP5 primary, Calb FLC)
COc1ccc2c(C)nc(Nc3nc(C)c(C)c(=O)[nH]3)nc2c1	CSC inhib 106, Calb FLC inconclusive
CCOC(=O)c1c(/N=C/c2cc(OC)cc([N+](=O)[O-])c2O)sc(C)c1C	none
COc1ccc(-c2nc(CN3CCC(C(=O)N4CCOCC4)CC3)c(C)o2)cc1OC	none
COc1ccc(NS(=O)(=O)c2cc(NC(=O)c3ccc(=O)[nH]c3)ccc2N2CCCC2)cc1	CSC inhib 133.5
CN(C)c1ccc(NC2=C([N+](=O)[O-])CS(=O)(=O)C2)cc1	ALR H2O2 inh 99
Cc1ccc2sc(NNC(=O)c3cc(=O)c4ccccc4o3)nc2c1C	ALR H2O2 inh 98.7
CCN(CC)c1ccc(-n2cc3c(=O)n(C)c(=O)n(C)c3c2)cc1	none
COc1ccc(NC(=O)NNC(=O)COc2ccc3ccccc3c2)cc1OC	none
Cc1ccc(N/N=C/c2cccnc2)cc1	ALR H2O2 inh 100.7, CSC inhib inconclusive
COCCCNc1nnc(Cc2ccc(Cl)cc2)c(=O)[nH]1	none (no result: ALR H2O2 inh, CSC inhib)
Cn1c(=O)n(C)c2cc(S(=O)(=O)Nc3cc(Cl)ccc3O)ccc21	ALR H2O2 inh 98
COc1cc(/C=N/O)cc(Br)c1OC	ALR H2O2 inh 90
CC#CCN1c2ccccc2[C@]23C[C@@H](C(=O)OC)N(C(=O)NC(C)(C)C)C2=NC(C(=O)OC)=C(C(=O)OC)[C@H]13	none
COc1cc(/C=N/Nc2ccc(S(N)(=O)=O)cc2)cc(OC)c1OC	ALR H2O2 inh 92.8
COc1ccc(NC(=O)CN(C)C(=O)CSc2ccc3c(c2)OCCO3)cc1	ALR H2O2 inh 98
Cc1cc(NC(=O)NC(=O)c2cccc(OC(F)(F)C(F)F)c2)n[nH]1	none
CC1CCCC(C)N1CCCNC(=O)C(=O)Nc1ccc2nc3n(c(=O)c2c1)CCCCC3 (stereo not drawn)	none
CCCc1[nH]n(-c2nc3ccccc3s2)c(=O)c1C=NCCCN(CC)CC	PP1 inh 15.7
CCCSc1nc(O)c(C2OC(=O)c3c2ccc(OC)c3OC)c(=O)n1-c1ccccc1 (stereo not drawn)	none
CCn1c(C)c(C(C)=O)c(N2CCCC2)nc1=S	none
COc1ccccc1-n1c(SCC(=O)N2CCOCC2)nc(O)cc1=O	none
Cc1cc(N2CCN(C)CC2)nc2ccc(NC(=S)N3CCN(c4ccc(F)cc4)CC3)cc12	CSC inhib inconclusive (no result: ALR H2O2 inh)
CCc1nc(SCC(=O)c2cccc([N+](=O)[O-])c2)n[nH]1	none
CS(=O)(=O)Nc1ccc(OCc2ccccc2)cc1	none
CC1(C)CC(=O)C(C(C2=C(O)CC(C)(C)CC2=O)c2cccs2)C(=O)C1 (stereo not drawn)	none (no result: ALR H2O2 inh)
COc1ccc(-c2nc3c4c(ncn3n2)-c2ccccc2CC42CCCC2)cc1	none
NS(=O)(=O)c1ccc(NC(=O)COC(=O)COc2ccc3ccccc3c2)cc1	Calb FLC inconclusive (no result: ALR H2O2 inh)
COc1ccc(NC(=O)NNC(=O)c2ccc(-c3ccccc3)cc2)c(OC)c1	none (no result: PP1 inh, PP5 primary)
Cc1ccc(NC2c3ncccc3C(=O)N2C2CCCCC2)cc1C (stereo not drawn)	ALR H2O2 inh 92
CCN(CC)CCCN1C(=O)C(O)=C(C(=O)c2ccco2)C1c1ccc(C)o1 (stereo not drawn)	none
CC(C)c1ccc(NC2CCCN(C(=O)c3ccoc3)C2)cc1 (stereo not drawn)	ALR H2O2 inh 99
COc1cc(CO)cc(-c2cc(CO)cc(OC)c2OC)c1OC	none
CCn1cc(S(=O)(=O)CC(=O)Nc2ccc(OC)cc2)c2ccccc21	none
COc1ccc(/C=C2\SC(=S)N(CCC(=O)NCCCn3ccnc3)C2=O)cc1	none

Screens (PubChem BioAssay)
